The text below walks through data of publication PMC7862700, “An all-to-all approach to the identification of sequence-specific readers for epigenetic DNA modifications on cytosine”.

Assay in all cases: DAPPL (digital affinity profiling via proximity ligation, sequencing); 10 mM Tris-HCl pH 7.5, 50 mM NaCl, 1 mM DTT, 4% glycerol, room temperature, 30 min; GST-TFs on glutathione beads, 16-mer random dsDNA library, 0.1% formaldehyde crosslink after washing; high values mean tight binding
Common to all, as to conditions: protein: recombinant; tags: N-terminal GST; dsDNA, one strand shown

One test addresses T1, ELK1 (Homo sapiens, UniProt P19419 1-428).
T1 sequence: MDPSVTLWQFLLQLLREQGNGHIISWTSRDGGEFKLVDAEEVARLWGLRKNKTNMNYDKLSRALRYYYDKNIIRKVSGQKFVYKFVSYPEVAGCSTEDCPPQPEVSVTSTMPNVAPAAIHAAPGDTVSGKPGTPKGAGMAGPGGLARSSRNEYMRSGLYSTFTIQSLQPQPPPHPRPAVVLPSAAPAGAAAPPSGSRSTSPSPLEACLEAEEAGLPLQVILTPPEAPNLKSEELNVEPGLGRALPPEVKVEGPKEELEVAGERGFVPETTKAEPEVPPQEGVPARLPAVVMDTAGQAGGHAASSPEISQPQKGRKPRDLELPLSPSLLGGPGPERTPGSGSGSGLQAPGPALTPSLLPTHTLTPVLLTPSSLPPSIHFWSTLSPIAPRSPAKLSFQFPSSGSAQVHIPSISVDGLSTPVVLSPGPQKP
Summed up: (§1)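 A tag-only sample was pooled with DNA-barcoded human transcription factors that had been expressed in yeast as GST fusions and captured on glutathione beads. The pools were incubated for 30 min at room temperature with 200 nmole of a random double-stranded 16-mer DNA library in Tris/NaCl/DTT/glycerol buffer, then washed, crosslinked with 0.1% formaldehyde, proximity-ligated (BsaI/T4 ligase, 1 h, 37 °C), PCR-amplified and sequenced on an Illumina NextSeq500. Binding signal is each hexamer's read frequency for a factor divided by its frequency for the tag-only sample.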

Another test concerns the target T2, GABPA (Homo sapiens, UniProt Q06546 1-454).
T2 sequence: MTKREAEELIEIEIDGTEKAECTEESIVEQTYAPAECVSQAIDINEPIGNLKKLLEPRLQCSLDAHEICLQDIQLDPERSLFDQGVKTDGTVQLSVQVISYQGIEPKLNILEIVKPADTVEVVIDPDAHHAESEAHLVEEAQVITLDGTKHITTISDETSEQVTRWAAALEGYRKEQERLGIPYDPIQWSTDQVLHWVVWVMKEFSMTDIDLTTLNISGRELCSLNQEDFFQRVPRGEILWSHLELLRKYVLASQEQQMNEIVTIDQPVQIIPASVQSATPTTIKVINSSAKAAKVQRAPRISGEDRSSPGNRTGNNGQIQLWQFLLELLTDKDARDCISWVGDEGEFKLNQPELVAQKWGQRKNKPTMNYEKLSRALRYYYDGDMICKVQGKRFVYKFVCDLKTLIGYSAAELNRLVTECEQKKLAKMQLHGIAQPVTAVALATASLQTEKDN
The essentials:
as §1

The target of a further test is T3, ERG (Homo sapiens, UniProt P11308 1-479).
T3 sequence: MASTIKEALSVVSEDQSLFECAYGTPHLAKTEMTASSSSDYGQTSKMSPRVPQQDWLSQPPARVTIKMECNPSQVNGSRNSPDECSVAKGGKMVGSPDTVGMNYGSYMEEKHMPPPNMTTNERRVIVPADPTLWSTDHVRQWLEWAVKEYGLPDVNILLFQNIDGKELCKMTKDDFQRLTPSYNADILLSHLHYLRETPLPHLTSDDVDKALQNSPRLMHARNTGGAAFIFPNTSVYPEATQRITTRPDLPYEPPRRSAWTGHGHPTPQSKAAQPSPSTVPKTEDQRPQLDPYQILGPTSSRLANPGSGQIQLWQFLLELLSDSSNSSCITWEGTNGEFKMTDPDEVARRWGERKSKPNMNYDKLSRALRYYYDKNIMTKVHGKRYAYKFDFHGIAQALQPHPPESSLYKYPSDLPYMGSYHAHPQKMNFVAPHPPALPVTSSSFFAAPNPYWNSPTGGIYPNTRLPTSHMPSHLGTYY
The essentials: as §1

The next test has as its target ELF1 (Homo sapiens, UniProt P32519 1-619). The essentials:
as §1

The target of a further test is T4, EHF (Homo sapiens, UniProt Q9NZC4 1-300).
T4 sequence: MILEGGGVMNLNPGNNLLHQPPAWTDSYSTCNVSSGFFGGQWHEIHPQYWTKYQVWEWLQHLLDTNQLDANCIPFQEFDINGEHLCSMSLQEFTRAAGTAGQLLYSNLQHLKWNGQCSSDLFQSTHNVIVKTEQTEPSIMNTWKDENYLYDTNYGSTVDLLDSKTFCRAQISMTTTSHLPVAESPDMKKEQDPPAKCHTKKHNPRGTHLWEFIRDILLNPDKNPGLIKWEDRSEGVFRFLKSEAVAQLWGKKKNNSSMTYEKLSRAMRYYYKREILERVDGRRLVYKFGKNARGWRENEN
Summed up:
as §1

The next test deals with SPIB (Homo sapiens, UniProt Q01892 1-262). Summed up: as §1
The target in a further test is T5, ELK3 (Homo sapiens, UniProt P41970 1-407).
T5 sequence: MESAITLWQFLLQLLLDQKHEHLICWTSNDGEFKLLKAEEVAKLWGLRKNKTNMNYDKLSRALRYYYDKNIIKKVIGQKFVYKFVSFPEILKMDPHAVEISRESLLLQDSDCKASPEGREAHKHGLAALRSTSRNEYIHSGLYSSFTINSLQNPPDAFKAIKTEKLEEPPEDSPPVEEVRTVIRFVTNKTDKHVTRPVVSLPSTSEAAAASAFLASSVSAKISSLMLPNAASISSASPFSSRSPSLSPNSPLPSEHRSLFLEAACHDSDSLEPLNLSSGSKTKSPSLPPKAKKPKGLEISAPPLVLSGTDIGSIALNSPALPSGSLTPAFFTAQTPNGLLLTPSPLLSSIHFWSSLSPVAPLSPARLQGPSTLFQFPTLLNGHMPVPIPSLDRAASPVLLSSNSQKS
Summed up:
as §1

In a further test the target is ETV5 (Homo sapiens, UniProt P41161 1-510). Summed up: as §1
Another test addresses T6, SPIC (Homo sapiens, UniProt Q8N5J4 1-248).
T6 sequence: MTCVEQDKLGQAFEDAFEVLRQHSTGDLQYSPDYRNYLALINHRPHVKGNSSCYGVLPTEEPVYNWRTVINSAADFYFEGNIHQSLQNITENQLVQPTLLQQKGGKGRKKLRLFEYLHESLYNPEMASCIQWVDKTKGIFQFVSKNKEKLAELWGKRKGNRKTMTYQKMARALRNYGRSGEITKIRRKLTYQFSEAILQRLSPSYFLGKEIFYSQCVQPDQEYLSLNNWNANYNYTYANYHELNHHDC
The essentials: as §1

The target of the next test is ELF4 (Homo sapiens, UniProt Q99607 1-663). The essentials: as §1
For a further test, the target named is T7, ELF3 (Homo sapiens, UniProt P78545 1-371).
T7 sequence: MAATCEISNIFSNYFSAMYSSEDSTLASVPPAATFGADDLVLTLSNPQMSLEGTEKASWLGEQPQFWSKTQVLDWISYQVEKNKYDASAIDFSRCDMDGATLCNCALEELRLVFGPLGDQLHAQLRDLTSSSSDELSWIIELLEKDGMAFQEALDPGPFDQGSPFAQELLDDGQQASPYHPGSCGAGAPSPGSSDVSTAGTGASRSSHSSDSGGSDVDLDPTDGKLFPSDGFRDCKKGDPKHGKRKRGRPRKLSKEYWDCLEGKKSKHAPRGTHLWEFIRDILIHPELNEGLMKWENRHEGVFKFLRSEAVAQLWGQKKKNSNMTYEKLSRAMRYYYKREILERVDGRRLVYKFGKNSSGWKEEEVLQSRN
The essentials: as §1

For another test, the target named is ETV1 (Homo sapiens, UniProt P50549 1-477). Summed up: as §1
The target in a further test is T8, ERF (Homo sapiens, UniProt P50548 1-548).
T8 sequence: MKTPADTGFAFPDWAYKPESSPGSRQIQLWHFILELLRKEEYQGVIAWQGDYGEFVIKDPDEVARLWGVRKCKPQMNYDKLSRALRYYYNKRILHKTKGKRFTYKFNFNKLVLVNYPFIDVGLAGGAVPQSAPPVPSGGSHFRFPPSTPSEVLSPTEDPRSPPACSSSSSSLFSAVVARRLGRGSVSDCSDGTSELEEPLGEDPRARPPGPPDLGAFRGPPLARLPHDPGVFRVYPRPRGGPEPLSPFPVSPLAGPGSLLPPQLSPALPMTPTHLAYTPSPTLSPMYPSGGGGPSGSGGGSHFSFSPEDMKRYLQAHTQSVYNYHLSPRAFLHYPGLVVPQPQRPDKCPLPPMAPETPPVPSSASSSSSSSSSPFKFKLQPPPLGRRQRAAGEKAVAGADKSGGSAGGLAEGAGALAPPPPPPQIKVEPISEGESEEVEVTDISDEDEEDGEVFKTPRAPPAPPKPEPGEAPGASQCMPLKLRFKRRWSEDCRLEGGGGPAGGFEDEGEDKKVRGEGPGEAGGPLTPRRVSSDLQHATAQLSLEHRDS
The essentials:
as §1

Another test deals with T9, ETV3L (Homo sapiens, UniProt Q6ZN32 1-361).
T9 sequence: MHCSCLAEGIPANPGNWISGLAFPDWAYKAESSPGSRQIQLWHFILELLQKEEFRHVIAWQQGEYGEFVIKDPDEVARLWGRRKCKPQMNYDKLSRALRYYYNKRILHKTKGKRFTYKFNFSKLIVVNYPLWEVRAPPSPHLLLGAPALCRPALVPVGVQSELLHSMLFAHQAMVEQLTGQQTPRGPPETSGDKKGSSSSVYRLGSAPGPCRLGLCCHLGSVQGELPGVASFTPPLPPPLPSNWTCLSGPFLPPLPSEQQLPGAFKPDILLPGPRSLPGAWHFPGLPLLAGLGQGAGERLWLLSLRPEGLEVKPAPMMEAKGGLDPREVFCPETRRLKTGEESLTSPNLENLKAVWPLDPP
Summed up:
as §1

A further test deals with T10, ETS2 (Homo sapiens, UniProt P15036 1-469).
T10 sequence: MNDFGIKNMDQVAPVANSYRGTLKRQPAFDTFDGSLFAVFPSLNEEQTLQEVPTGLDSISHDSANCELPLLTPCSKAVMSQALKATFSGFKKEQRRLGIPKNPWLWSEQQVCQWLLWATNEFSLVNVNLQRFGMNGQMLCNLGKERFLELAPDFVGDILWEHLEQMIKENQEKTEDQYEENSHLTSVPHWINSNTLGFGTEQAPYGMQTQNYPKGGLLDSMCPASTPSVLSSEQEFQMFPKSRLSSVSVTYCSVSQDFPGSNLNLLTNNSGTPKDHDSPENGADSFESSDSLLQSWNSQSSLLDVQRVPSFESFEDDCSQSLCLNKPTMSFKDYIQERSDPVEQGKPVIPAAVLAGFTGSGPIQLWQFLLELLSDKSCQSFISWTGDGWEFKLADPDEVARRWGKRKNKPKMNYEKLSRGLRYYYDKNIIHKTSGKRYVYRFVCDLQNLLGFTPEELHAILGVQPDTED
The essentials:
as §1

The next test deals with T11, SPDEF (Homo sapiens, UniProt O95238 1-335).
T11 sequence: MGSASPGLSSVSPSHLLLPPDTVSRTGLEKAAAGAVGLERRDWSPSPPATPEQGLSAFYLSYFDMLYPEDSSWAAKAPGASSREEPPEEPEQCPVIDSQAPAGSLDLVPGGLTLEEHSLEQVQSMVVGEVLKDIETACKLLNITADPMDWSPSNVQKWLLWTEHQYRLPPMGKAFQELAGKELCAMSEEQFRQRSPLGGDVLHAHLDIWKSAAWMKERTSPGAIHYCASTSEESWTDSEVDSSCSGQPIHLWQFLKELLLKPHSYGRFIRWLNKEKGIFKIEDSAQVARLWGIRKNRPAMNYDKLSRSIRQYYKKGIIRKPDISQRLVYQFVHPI
The essentials: as §1

In the next test the target is T12, ETV7 (Homo sapiens, UniProt Q9Y603 1-341).
T12 sequence: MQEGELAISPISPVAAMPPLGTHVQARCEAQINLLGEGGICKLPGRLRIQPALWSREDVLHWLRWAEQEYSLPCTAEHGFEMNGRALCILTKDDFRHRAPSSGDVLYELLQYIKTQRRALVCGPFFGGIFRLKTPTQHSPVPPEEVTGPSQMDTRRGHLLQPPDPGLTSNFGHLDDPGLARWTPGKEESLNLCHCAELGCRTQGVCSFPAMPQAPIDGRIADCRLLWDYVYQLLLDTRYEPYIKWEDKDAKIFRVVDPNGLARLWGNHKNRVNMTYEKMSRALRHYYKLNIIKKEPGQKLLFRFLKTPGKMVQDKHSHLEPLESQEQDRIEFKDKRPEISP
The essentials: as §1

A further test addresses T13, ETV3 (Homo sapiens, UniProt P41162-2 1-143).
T13 sequence: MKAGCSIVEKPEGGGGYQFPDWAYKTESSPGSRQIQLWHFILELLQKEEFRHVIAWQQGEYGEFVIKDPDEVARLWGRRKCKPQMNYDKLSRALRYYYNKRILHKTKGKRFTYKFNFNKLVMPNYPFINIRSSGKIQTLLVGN
Summed up:
as §1

A further test concerns the target ETV6 (Homo sapiens, UniProt P41212 1-452). The essentials: as §1

Chain of ETV1 (P50549 whole entry): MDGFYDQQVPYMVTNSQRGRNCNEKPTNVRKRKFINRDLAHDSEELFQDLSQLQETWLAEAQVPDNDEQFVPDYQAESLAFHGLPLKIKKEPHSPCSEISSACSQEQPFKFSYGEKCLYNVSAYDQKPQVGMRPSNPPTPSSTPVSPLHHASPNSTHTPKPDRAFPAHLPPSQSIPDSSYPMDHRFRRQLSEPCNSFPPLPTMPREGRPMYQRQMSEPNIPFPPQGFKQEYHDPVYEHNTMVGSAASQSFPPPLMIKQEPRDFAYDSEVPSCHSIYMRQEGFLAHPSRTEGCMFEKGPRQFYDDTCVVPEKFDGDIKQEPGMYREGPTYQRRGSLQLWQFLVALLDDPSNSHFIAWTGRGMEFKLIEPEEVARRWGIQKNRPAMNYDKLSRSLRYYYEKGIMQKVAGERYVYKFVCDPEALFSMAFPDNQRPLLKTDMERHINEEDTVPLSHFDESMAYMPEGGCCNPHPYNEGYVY
Chain of SPIB (Q01892 whole entry): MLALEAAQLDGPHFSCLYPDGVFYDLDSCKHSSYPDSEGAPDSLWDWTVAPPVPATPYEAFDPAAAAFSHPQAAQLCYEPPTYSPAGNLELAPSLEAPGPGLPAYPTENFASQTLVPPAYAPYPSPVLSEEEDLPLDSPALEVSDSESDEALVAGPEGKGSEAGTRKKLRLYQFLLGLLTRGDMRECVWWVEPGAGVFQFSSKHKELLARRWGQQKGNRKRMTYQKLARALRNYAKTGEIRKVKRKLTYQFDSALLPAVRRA
Chain of ELF1 (P32519 whole entry): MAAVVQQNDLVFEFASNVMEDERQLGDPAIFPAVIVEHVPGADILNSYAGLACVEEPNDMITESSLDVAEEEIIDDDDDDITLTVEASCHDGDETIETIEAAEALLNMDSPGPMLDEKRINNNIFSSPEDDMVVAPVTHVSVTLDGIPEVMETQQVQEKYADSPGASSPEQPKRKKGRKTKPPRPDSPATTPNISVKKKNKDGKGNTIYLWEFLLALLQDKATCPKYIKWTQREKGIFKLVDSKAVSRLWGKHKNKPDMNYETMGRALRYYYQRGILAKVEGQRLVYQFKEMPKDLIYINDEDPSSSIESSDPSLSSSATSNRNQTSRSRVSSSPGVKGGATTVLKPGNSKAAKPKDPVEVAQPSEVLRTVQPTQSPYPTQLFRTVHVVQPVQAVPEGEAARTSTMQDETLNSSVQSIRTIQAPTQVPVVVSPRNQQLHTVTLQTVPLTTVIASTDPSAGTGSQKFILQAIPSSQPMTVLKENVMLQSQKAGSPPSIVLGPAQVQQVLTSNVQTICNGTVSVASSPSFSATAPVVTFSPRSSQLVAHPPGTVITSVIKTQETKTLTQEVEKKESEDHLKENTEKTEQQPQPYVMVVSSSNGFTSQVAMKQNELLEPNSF
Chain of ETV5 (P41161 whole entry): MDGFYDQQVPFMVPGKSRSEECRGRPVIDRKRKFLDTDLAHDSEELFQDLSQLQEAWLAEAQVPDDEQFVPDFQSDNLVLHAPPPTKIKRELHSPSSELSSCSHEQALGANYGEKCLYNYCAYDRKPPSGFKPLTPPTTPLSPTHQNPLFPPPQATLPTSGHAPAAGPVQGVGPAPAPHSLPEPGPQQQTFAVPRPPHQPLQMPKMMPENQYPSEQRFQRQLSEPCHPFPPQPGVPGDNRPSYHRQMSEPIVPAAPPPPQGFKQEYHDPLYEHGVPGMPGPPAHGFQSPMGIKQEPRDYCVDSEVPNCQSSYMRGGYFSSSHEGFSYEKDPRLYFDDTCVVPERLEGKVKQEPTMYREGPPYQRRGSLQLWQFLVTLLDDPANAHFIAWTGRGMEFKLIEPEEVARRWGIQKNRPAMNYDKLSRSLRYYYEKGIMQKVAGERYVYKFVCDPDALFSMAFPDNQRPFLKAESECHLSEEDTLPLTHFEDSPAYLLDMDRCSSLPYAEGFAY
Chain of ELF4 (Q99607 whole entry): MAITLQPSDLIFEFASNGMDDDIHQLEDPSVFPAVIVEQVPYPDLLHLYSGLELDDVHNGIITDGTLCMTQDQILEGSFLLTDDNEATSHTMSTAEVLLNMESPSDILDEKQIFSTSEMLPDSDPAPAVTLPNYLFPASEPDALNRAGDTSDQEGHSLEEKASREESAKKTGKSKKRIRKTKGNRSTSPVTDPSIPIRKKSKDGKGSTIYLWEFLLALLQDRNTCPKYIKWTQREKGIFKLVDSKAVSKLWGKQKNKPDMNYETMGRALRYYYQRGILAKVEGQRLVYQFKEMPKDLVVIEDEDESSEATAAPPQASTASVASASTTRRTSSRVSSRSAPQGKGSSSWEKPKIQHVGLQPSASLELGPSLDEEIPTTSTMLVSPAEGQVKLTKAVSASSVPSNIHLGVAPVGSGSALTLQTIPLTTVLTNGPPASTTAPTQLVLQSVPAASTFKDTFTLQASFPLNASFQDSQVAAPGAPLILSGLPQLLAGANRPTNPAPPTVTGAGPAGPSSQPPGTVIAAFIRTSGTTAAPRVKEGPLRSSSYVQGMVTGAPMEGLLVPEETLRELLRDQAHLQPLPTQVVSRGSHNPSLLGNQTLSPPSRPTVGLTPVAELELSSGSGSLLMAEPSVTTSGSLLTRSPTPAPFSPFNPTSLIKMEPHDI
Chain of ETV6 (P41212 whole entry): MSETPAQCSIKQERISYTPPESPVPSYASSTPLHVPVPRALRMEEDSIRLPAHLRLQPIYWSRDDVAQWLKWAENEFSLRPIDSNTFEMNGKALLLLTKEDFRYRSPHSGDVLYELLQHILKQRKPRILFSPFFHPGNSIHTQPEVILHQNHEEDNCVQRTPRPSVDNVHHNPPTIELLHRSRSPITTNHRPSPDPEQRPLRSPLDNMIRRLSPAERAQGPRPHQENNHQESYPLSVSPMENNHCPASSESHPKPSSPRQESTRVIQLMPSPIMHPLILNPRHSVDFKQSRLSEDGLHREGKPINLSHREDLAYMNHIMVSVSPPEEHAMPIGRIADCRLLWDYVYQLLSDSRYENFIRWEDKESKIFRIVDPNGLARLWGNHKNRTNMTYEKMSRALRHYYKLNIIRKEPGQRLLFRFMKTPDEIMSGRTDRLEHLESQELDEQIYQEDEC

For AGTGCA, the binding signal with ELK1 was 1.1 fold enrichment (6-mer frequency, TF over GST control); with GABPA it was 1.1 fold enrichment (6-mer frequency, TF over GST control); with ERG it was 1.07 fold enrichment (6-mer frequency, TF over GST control); with ELF1, 1.07 fold enrichment (6-mer frequency, TF over GST control); in the test with EHF, 1.09 fold enrichment (6-mer frequency, TF over GST control); with SPIB, 1.08 fold enrichment (6-mer frequency, TF over GST control). For the same sequence, the binding signal with ELK3 is 1.13 fold enrichment (6-mer frequency, TF over GST control); with ETV5, 1.14 fold enrichment (6-mer frequency, TF over GST control); with SPIC, 1.21 fold enrichment (6-mer frequency, TF over GST control); with ELF4, 1.03 fold enrichment (6-mer frequency, TF over GST control); with ELF3 it was 1.16 fold enrichment (6-mer frequency, TF over GST control); in the test with ETV1 it was 1.11 fold enrichment (6-mer frequency, TF over GST control). The binding signal with ERF is 1.12 fold enrichment (6-mer frequency, TF over GST control); with ETV3L, 1.03 fold enrichment (6-mer frequency, TF over GST control); with ETS2, 1.08 fold enrichment (6-mer frequency, TF over GST control); with SPDEF it was 1.07 fold enrichment (6-mer frequency, TF over GST control); in the test with ETV7, 1.18 fold enrichment (6-mer frequency, TF over GST control); with ETV3, 1.05 fold enrichment (6-mer frequency, TF over GST control). Also, in the test with ETV6, the binding signal was 1.16 fold enrichment (6-mer frequency, TF over GST control).
